# Among all 340,000 compounds or so, about 470 (0.14%) were called active. This is one part of a sample in which actives are shown more often than they occur. Values without a mark were called inactive.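 How the source made its calls: active means mean activation of 30% or more, with every replicate also reaching 30%; inconclusive means mean activation of 30% or more but some replicate falls short; inactive means the rest.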
# Assay: miR-122 suppressors via Renilla sensor increase, primary screen, cell-based, Huh7 psiCHECK-miR122, Renilla luciferase, single point (AID 623901);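 further: 0% = median of neutral control wells and 100% = median of positive control wells; higher luciferase signal means stronger suppression of miR-122 activity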
# Details: 48 h, at 12.5 µM, stronger effect = higher value
row,Compound,activation
1,O=C(c1ccccc1F)N1C[C@H]2[C@@H](c3ccccc31)[C@@H](CO)N2C(=O)c1ccc(F)cc1,-471%
2,CNC[C@@H]1Oc2cc(-c3ccccc3OC)ccc2S(=O)(=O)N([C@@H](C)CO)C[C@H]1C,-2.47%
3,COc1ccc(CN2CCOC2=O)cc1OC,44.5% (active)
4,CNC[C@@H]1Oc2cc(C#CCC3CCCC3)ccc2S(=O)(=O)N([C@H](C)CO)C[C@H]1C,14.9%
5,C[C@H]1CN([C@@H](C)CO)C(=O)c2cc(C3=CCCCC3)cnc2O[C@@H]1CN(C)C(=O)c1ccc(F)cc1,-3.28%
6,Cc1ccccc1-c1cnc2c(c1)C(=O)N([C@H](C)CO)C[C@H](C)[C@@H](CN(C)C(=O)c1ccccc1)O2,2.61%
7,COCC#Cc1cnc2c(c1)C(=O)N([C@@H](C)CO)C[C@H](C)[C@@H](CN(C)Cc1ccccc1)O2,-2.07%
8,C[C@@H]1CN([C@H](C)CO)C(=O)c2cc(-c3ccncc3)cnc2O[C@@H]1CN(C)C(=O)Cc1cccnc1,-6.69%
9,COc1ccc(/C=C/C(=O)Nc2ccc(C34CC5CC(CC(O)(C5)C3)C4)cc2)cc1OC,56.9% (active)
10,O=c1c(-c2ccccc2)coc2c(CN3CCOCC3)c(O)ccc12,35.8% (active)
11,COc1ccccc1-c1cnc2c(c1)C(=O)N([C@H](C)CO)C[C@@H](C)[C@@H](CN(C)CC1CCCC1)O2,5.29%
12,COc1ccc(C#Cc2cnc3c(c2)C(=O)N([C@H](C)CO)C[C@H](C)[C@H](CN(C)S(=O)(=O)c2ccc(F)cc2)O3)cc1OC,8.05%
13,Cn1cnc(CCNC(=O)C[C@@H]2CC[C@@H]3[C@H](COC[C@@H](O)CN3C(=O)Nc3ccccc3)O2)c1,4.36%
14,C[C@@H]1CN([C@@H](C)CO)S(=O)(=O)c2ccc(C#CCC3CCCC3)cc2O[C@H]1CN(C)C(=O)CC1CC1,-4.63%
15,C[C@@H]1CN([C@H](C)CO)S(=O)(=O)c2ccc(C#CC3(O)CCCC3)cc2O[C@@H]1CN(C)C(=O)c1cccnc1,44% (active)
16,COc1ccc(CNS(=O)(=O)c2cc(-c3cc(C)no3)ccc2C(C)C)cc1,-200%
17,C[C@H](CO)N1C[C@H](C)[C@@H](CN(C)C(=O)C2CC2)Oc2ncc(C#CC(C)(C)O)cc2C1=O,1.07%
18,Cc1ccc(S(=O)(=O)NC2CCCCCC2)cc1,-106%
19,CCCOC(=O)c1[nH]c2c(c1C)C(=O)CC(c1cccs1)C2 (configuration not stated),-94%
20,COc1ccc(OC)c(S(=O)(=O)Nc2cccc(-c3ccc4nncn4n3)c2)c1,-333%
21,COCC#Cc1ccc2c(c1)O[C@@H](CN(C)C(C)=O)[C@H](C)CN([C@H](C)CO)S2(=O)=O,5.04%
22,Cc1c(-c2ccccc2)cn2c1-c1ccc(C)n1CC2,-248%
23,CC(C)CC#Cc1cnc2c(c1)C(=O)N([C@H](C)CO)C[C@H](C)[C@H](CN(C)C(=O)Nc1ccccc1F)O2,4.61%
24,CO[C@H]1CN(C)C(=O)c2ccc(NC(=O)C3CCC3)cc2OC[C@@H](C)NC[C@H]1C,2.77%

row,Compound,activation
1,C[C@@H]1CN([C@@H](C)CO)C(=O)c2cc(C#Cc3ccccc3)cnc2O[C@H]1CN(C)C(=O)c1ccccn1,5.71%
2,C[C@@H]1CN([C@H](C)CO)C(=O)c2cc(C#CC3CCCC3)cnc2O[C@@H]1CN(C)C(=O)C1CCC1,-4.13%
3,C[C@@H](O)C#Cc1cnc2c(c1)C(=O)N([C@@H](C)CO)C[C@H](C)[C@H](CN(C)Cc1cncnc1)O2,3.47%
4,C[C@H]1CN([C@@H](C)CO)C(=O)c2cc(-c3ccccc3F)cnc2O[C@@H]1CN(C)C(=O)C1CCCCC1,4.49%
5,O=C(Cc1ccccc1)N1C[C@@H]2[C@H](c3ccccc31)[C@@H](CO)N2C(=O)Nc1ccc(F)cc1,-92.3%
6,CCC(=O)N(C)C[C@@H]1Oc2cc(C#Cc3cccnc3)ccc2S(=O)(=O)N([C@H](C)CO)C[C@@H]1C,-5.93%
7,CO[C@@H]1CN(C)C(=O)c2cc(NS(=O)(=O)CC(F)(F)F)ccc2OC[C@H](C)N(C)C[C@H]1C,-2.27%
8,O=C(/C=C(O)/C=C/c1ccc(O)cc1)/C=C/c1ccc(O)cc1,-140%
9,CCC(=O)N(C)C[C@H]1Oc2cc(-c3cccc(C#N)c3)ccc2S(=O)(=O)N([C@@H](C)CO)C[C@@H]1C,-7.09%
10,COc1ccc(NS(=O)(=O)c2ccc(NC(=O)C(C)(C(F)(F)F)C(F)(F)F)cc2)nn1,35.7% (active)
11,C[C@@H]1CN([C@@H](C)CO)C(=O)c2cc(C3=CCCCC3)cnc2O[C@H]1CN(C)CC1CCOCC1,-37.5%
12,C=CCNC(=O)c1ccccc1NC(=O)c1ccc(Cl)c(S(=O)(=O)Nc2cccc(C)c2C)c1,-155%
13,C[C@@H]1CN([C@H](C)CO)S(=O)(=O)c2ccc(-c3cncnc3)cc2O[C@@H]1CN(C)Cc1ccccn1,5.28%
14,C[C@H]1CN([C@@H](C)CO)S(=O)(=O)c2ccc(-c3cccc(C#N)c3)cc2O[C@H]1CN(C)C(=O)c1ccccc1,4.92%
15,CCCC(=O)Nc1ccc2c(c1)C(=O)N(C)[C@H]1CC[C@@H](CC(=O)NCc3cccc(F)c3)O[C@H]1CO2,-120%
16,CO[C@H]1CN(C)C(=O)c2cc(NC(C)=O)ccc2OC[C@H](C)N(C(=O)CN(C)C)C[C@@H]1C,-4.03%
17,C[C@H](CO)N1C[C@H](C)[C@H](CN(C)CC2CCCCC2)Oc2c(NC(=O)c3cnccn3)cccc2C1=O,-119%
18,COCC(=O)N(C)C[C@H]1Oc2cc(Br)ccc2S(=O)(=O)N([C@H](C)CO)C[C@H]1C,-1.48%
19,C/C=C/c1ccc2c(c1)O[C@H](CN(C)Cc1ccccc1)[C@H](C)CN([C@@H](C)CO)S2(=O)=O,-0.63%
20,O=C(Nc1cc(F)ccc1F)N1C[C@H]2[C@@H](c3ccccc31)[C@@H](CO)N2C(=O)c1ccccc1,-133%
21,CNC[C@H]1Oc2cc(-c3ccc(OC)cc3)ccc2S(=O)(=O)N([C@H](C)CO)C[C@@H]1C,-1.22%
22,C[C@H](O)C#Cc1ccc2c(c1)O[C@@H](CN(C)Cc1cccnc1)[C@H](C)CN([C@H](C)CO)S2(=O)=O,0.774%
23,C[C@@H]1CN([C@@H](C)CO)S(=O)(=O)c2ccc(-c3ccc(C(=O)N(C)C)cc3)cc2O[C@@H]1CN(C)C(=O)Cc1ccccn1,-3.98%
24,CC(C)NC(=O)N(C)C[C@@H]1Oc2ncc(C3=CCCCC3)cc2C(=O)N([C@H](C)CO)C[C@@H]1C,5.61%

row,Compound,activation
1,C[C@@H]1CN([C@H](C)CO)C(=O)c2cc(C#CC3(O)CCCC3)cnc2O[C@H]1CN(C)Cc1ccncc1,-9.22%
2,CCC(=O)Nc1ccc2c(c1)OC[C@H](C)N(C(=O)c1ccccc1F)C[C@@H](C)[C@H](OC)CN(C)C2=O,-3.57%
3,Cc1cccc(-n2ncc(Cl)c(Cl)c2=O)c1,69.6% (active)
4,COc1ccccc1CNc1nc(Nc2ccccc2Cl)c2sccc2n1,44.5% (active)
5,C/C=C/c1ccc2c(c1)O[C@@H](CN(C)C(=O)Cc1ccccn1)[C@@H](C)CN([C@H](C)CO)S2(=O)=O,-0.361%
6,CCCNC(=O)N(C)C[C@@H]1Oc2ncc(C#CC(C)C)cc2C(=O)N([C@H](C)CO)C[C@H]1C,10.4%
7,C[C@@H]1CN([C@@H](C)CO)S(=O)(=O)c2ccc(-c3cccc(C(=O)N(C)C)c3)cc2O[C@@H]1CN(C)C(=O)Nc1ccccc1,-16.6%
8,CCCNC(=O)N(C)C[C@@H]1Oc2ncc(C#Cc3ccccc3F)cc2C(=O)N([C@@H](C)CO)C[C@H]1C,13.1%
9,CCCNC(=O)N(C)C[C@H]1Oc2ncc(C#C[C@@H](C)O)cc2C(=O)N([C@@H](C)CO)C[C@@H]1C,7.15%
10,CSc1nc(-c2ccccc2)nc(C(Cl)Cl)n1,42% (active)
11,C[C@H](CO)N1C[C@H](C)[C@H](CN(C)S(=O)(=O)c2ccccc2)Oc2ncc(-c3cccc(C(F)(F)F)c3)cc2C1=O,11.3%
12,C[C@H](CO)N1C[C@H](C)[C@@H](CN(C)Cc2ccncc2)Oc2ncc(C#CC3CC3)cc2C1=O,-22.7%
13,CCCC#Cc1ccc2c(c1)O[C@@H](CN(C)C(=O)CC)[C@H](C)CN([C@H](C)CO)S2(=O)=O,-21.9%
14,CCc1ccc(-c2cc(C)no2)cc1S(=O)(=O)NCCc1ccc(S(N)(=O)=O)cc1,-124%
15,C[C@H](CO)N1C[C@H](C)[C@H](CN(C)Cc2ccncc2)Oc2ncc(C#Cc3cccc(F)c3)cc2C1=O,-2.31%
16,COCC(=O)N(C)C[C@H]1Oc2cc(C#CC(C)C)ccc2S(=O)(=O)N([C@H](C)CO)C[C@@H]1C,-9.28%
17,CN1C[C@@H]2[C@H](c3ccccc31)[C@@H](CO)N2C(=O)Nc1ccccc1,41.7% (active)
18,Cc1cc(C(C)(C)C)cc(S(=O)(=O)Nc2ccc(C(=O)O)cc2)c1C,-165%
19,CSc1ccc(S(=O)(=O)NC2CCCCC2)cc1,-102%
20,COc1ccc(C)cc1S(=O)(=O)NC1CCCCC1,-375%
21,CCOC(=O)c1c(C)[nH]c(C)c1S(=O)(=O)NCCCc1ccco1,-128%
22,COc1ccc(NS(=O)(=O)c2ccc(NC(=S)NC(=O)CC(C)C)cc2)cc1,-161%
23,CNC(=O)C[C@@H]1CC[C@H]2[C@H](COc3ccc(NC(=O)c4cccc(OC)c4)cc3C(=O)N2C)O1,50% (active)

# From PubChem BioAssay AID623901 (Broad Institute, 2012)
